The source made the active and inactive calls.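 How the source made its calls: active means inhibition of the reporter signal at or above 50%; inactive means inhibition below 50%.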
Experiment: TLR3 IRF3 reporter activation blockers – cell-based, poly I:C stimulus, luciferase, 10K MLSCN set, primary screen (AID 602277)
Details: HEK293-TLR3 RL24 IRF3 luciferase reporter, at 10 µM, hits give high values

inhibition, active:
CC1Cc2nc(SCC(=O)Nc3ccc4c(c3)OCO4)n(-c3ccc(F)cc3)c(=O)c2S1 (stereo not given) 51.2%

inhibition, inactive:
COC(=O)c1ccccc1NC(=O)CC(NCc1ccccc1)C(=O)O (stereo not given) 16.2%, CCOC(=O)N1CCN(C(=O)c2ccc(CS(=O)(=O)c3c(Cl)cccc3Cl)o2)CC1 21.2%, O=C(Cc1ccccc1)Nc1ccc(CN2CCOCC2)cc1 -71.3%, COc1ccc(N(CC(=O)O)S(=O)(=O)c2ccc(OC)c(OC)c2)cc1 22.3%, Cc1ccc(C)c(C(=O)CC2(O)C(=O)N(C)c3ccccc32)c1 (stereo not given) 33.7%, CCC1CCCN1Cn1cnc2c([nH]c3ccc(OC)cc32)c1=O (stereo not given) 26.1%, CCCn1c(C)nc2c(c1=O)c1nc3ccccc3nc1n2CCc1ccccc1 0.543%, CCOC(=O)C(CCc1nnc(N)s1)C(=O)OCC 11.9%, CCOC(=O)c1c(N)sc(C(=O)N2CCOCC2)c1C 18.1%, Cc1oc(-c2cccc(Cl)c2)nc1CN1CCC(C(=O)N2CCN(c3ccccc3F)CC2)CC1 -26%, COc1ccc(NC(=O)CN2CCN(S(=O)(=O)c3ccc(Cl)cc3)CC2)cc1 17.3%, O=C(CS(=O)(=O)c1cn(Cc2ccc(Cl)cc2)c2ccccc12)N1CCCC1 34%, O=C(OCc1cc2ccccc2[nH]c1=O)c1ccco1 31.1%, CC1CCCCC1NC(=O)c1nn(C)c(=O)c2ccccc12 (stereo not given) 2.78%, COc1ccccc1Oc1ccc(S(=O)(=O)N2CCOCC2)cc1S(=O)(=O)N1CCOCC1 1.69%, CCOC(=O)N1CCN(C(=O)CSc2ncnc3ccccc23)CC1 -8.53%, COC(=O)Nc1nnc(CCc2ccccc2)s1 2.62%, O=C(c1ccco1)N1CCN(CCCCN2C(=O)c3ccccc3C2=O)CC1 36.3%, Fc1ccccc1Cn1nnc2c(-n3ccnc3)ncnc21 -13.8%, N/C(=N/O)c1nc(N2CCCC2)nc(N(c2ccccc2)c2ccccc2)n1 40.9%, Cc1ccc(NC(=O)C2CCCN(S(=O)(=O)c3cnc[nH]3)C2)c(Br)c1 (stereo not given) -7.13%, Cc1ccn2cc(CCNC(=O)CC(C)(C)C)nc2c1 5.08%, O=C1c2cccnc2C(=O)N1c1cccc(-c2nc3ccccc3o2)c1 13.5%, CSc1nc2c(c(=O)n1C)SC(C)C2 (stereo not given) 31.4%, O=C(Nc1cccc2ccccc12)N1CCN(c2ccccc2)CC1 15.2%, Cc1nnc(SCC(=O)NCCN2C(=O)CSC2=O)s1 19.5%, CN(C(=O)COc1cc(=O)n(C)c2ccccc12)c1ccc(Br)cc1 45.9%, CCOC(=O)c1c(C)oc2c1c(C(c1ccncc1)N1CCOCC1)c(O)c1ccccc12 (stereo not given) -31.2%, CCOC(=O)CNC(=O)CSc1nc(N)cc(N)n1 8.68%, CC(C)(CSc1nncn1N)NS(=O)(=O)c1ccc(Cl)cc1 4%, O=C(CCNS(=O)(=O)c1cccs1)Nc1ccccc1F 7.01%, CC(C)(C)c1nnc(NC(=O)C2CCN(c3ncccn3)CC2)s1 31.5%, COc1cc(Cl)c(C)cc1NC(=O)COC(=O)c1cnc(C)cn1 12.5%, O=C(CN1CCN(Cc2ccc3c(c2)OCO3)CC1)Nc1ccc2c(c1)OCCO2 17.2%, CCC(C)NC(=O)C1(C)CCC(=O)N1CCc1ccc(OC)c(OC)c1 (stereo not given) 9.44%, COC(=O)Cc1c(C)c2ccc(OCC(=O)N3CCOCC3)cc2oc1=O 13.9%, CC1=C(C(=O)Nc2ccccc2C)C2(CCCC2)C(C(N)=O)C(=O)N1 (stereo not given) 17.8%, O=C(O)C1CC=CCC1C(=O)Nc1ccc(S(=O)(=O)N2CCCc3ccccc32)cc1 (stereo not given) -62.7%, CCCC(=O)Nc1ccccc1-c1nnn(CC(=O)Nc2ccc(OC)cc2)n1 13.7%

Reference: PubChem BioAssay
